NPC1 prom act – NPC1 promoter activation; hit rate 2.4% among 320,000; AID 485313; Huh7 NPC1 promoter luciferase reporter, 24 h; Potency, µM (doses to about 9.22 µM), for the others: at the highest dose activation, actives largely listed as activators; further: % of control where 0% means no effect; nearly all actives have a fitted effect of over 60% in size
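Cells: Huh7 expressing luciferase under the NPC1 promoter, 1500/well. Seeded 2 h, compound added, incubated 24 h at 37 °C. Luciferase reagent, 10 min ambient, then luminescence.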
Rab9 prom act – activators of Rab9 promoter. hit rate 2.8% among 320,000. AID 485297. Huh7 Rab9 promoter-luciferase reporter, luminescence, 24 h. Potency, µM (highest dose often 9.22 µM), without a hit: at the highest dose activation, negative = inhibition, usual class: activators; further: % of control where 0% means no effect; nearly all actives have a fitted effect of over 60% in size
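Huh7 cells stably carrying a Rab9 promoter-luciferase reporter, 1500 cells per well in OP-MEM I with 10% FBS, treated with compound 24 hours at 37C. Luciferase activity read by luminescence after 10 minutes with Amplite reagent.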
ELG1 genotoxic – inducers of genotoxicity in HEK293T ELG1-luciferase cells | HEK293T ELG1-luciferase reporter, luminescence, 16 h | Potency, µM (titrated, usually from 46 µM), without a hit: at the top dose activity change, positive = activation, hits mostly activators | hit rate 1.3% among 330,000 | AID 504466; further: % of control where 0% means no effect; nearly all actives have a fitted effect of over 60% in size
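HEK293T cells expressing luciferase-tagged ELG1 were exposed to compound or DMSO vehicle for 16 hr at 37 °C and 5% CO2. Luciferase activity was then measured with ONE-Glo after 30 min at room temperature.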
FLuc modulator – inhibits or activates purified firefly luciferase, miR-21 counter-screen | purified FLuc, Km substrates, luminescence inhibition | Potency, µM (doses to about 57.5 µM), inactives show top-dose activity change, negative = inhibition, usual class: inhibitors | hit rate 6.9% among 360,000 | AID 588342;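 further: plate controls were vehicle for no effect and reference inhibitor for full effect; nearly all actives have a fitted effect of over 55% in size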
Target sequence (P08659 whole entry, looked up): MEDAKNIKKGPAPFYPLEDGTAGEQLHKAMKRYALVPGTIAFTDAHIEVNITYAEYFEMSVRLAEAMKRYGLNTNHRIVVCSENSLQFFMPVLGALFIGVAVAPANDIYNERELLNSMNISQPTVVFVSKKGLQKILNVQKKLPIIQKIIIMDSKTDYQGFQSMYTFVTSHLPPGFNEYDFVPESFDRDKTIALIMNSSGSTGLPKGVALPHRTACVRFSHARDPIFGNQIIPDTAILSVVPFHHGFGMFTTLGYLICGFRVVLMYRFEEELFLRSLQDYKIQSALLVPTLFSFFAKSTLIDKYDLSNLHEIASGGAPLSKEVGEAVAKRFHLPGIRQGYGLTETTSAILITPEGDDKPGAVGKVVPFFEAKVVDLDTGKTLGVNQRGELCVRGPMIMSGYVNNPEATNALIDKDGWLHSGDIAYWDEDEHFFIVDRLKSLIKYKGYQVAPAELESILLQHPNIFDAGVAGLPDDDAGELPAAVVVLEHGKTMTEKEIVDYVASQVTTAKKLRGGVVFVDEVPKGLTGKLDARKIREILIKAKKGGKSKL
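Purified P. pyralis luciferase, 10 nM final, with Km-level 10 uM D-luciferin and 10 uM ATP in 50 mM Tris acetate pH 7.5, 10 mM Mg acetate, 0.01% Tween-20, 0.05% BSA; 6-point qHTS titration about 60 µM downward; luminescence read.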
SMN2 splice up – increases expression of the SMN2 splice variant; HEK293 SMN2-luciferase splicing reporter, luminescence, 30-36 h; Potency, µM (titrated, usually from 46.1 µM), for inactives: at the highest dose activity change, positive = activation, most hits filed as activators; hit rate 2.8% among 210,000; AID 1458; further: % of control where 0% means no effect; nearly all actives have a fitted effect of over 55% in size
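qHTS luciferase splicing reporter: luminescence rises when SMN2 exon 7 is included in transfected HEK293 cells. Compound exposure lasted 30-36 h at 37C, with 4.5 mM final sodium butyrate as control, followed by a ONE-Glo read.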
p53 reactivation – restores transcriptional activity of mutant p53; H1299 p53-A138V BP100-luciferase reporter, luminescence, 24 h; Potency, µM (highest dose often 92.2 µM), without a hit: at the top dose activity change, positive = activation, most hits filed as activators; hit rate 0.063% among 320,000; AID 504706; further: % of control where 0% means no effect; nearly all actives have a fitted effect of over 45% in size
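H1299 (p53-null), stable ts p53-A138V + BP100-Luc; 1000 cells/well, Opti-MEM/10% FBS; cpd 4 pt, 1:5; 24 h, 37 deg C, 5% CO2; detection reagent 10 min RT; luminescence.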
Active calls of the source: *; ? = inconclusive; / = no result given. Shown are actives, neighbours in structure and some others; about 7.3% of the full set was active somewhere. The call rests on the fitted dose curve; in most records, active means well fitted curve in the direction sought with a large enough effect; inconclusive means small, poorly fitted or top-dose-only effect, or another doubt; inactive means no such curve, though single readings can be large; an effect the other way counts as inactive or inconclusive. Potency means the concentration at half of the fitted maximal effect.

SMILES	NPC1 prom act	Rab9 prom act	ELG1 genotoxic	FLuc modulator	SMN2 splice up	p53 reactivation
c1ccc(-c2cn(-c3ccccc3)c3ncnc(N4CCN(c5ccccc5)CC4)c23)cc1	/	/	/	-2%	/	/
CCn1c(SCC(=O)Nc2ccc3c(c2)OCCO3)nnc1-c1cccs1	-1%	13%	2%	11µM*	-2%	0%
CN(C)S(=O)(=O)c1ccc(Cl)c(C(=O)Nc2nc3ccccc3[nH]2)c1	-3%	2%	-1%	?	5%	1%
COc1ccc(/C=C/C(=O)NCCSCc2ccco2)cc1	-1%	-1%	3%	17µM*	7%	?
COc1ccc(C(=O)c2ccc(OC)c(N)c2)cc1N	-14%	-26%	18µM*	?	36%	?
CCc1nnc(NC(=O)CSc2ccc(-c3ccc(C)cc3)nn2)s1	?	?	?	2.4µM*	?	-2%
COc1cc(C(=O)NNc2nc3cc4c(cc3s2)OCO4)cc(OC)c1OC	0%	?	0%	?	-26%	-2%
CCCc1ccc(-c2cc(N)n[nH]2)cc1	?	?	16µM*	7.6µM*	17%	7%
COc1ccc2c(c1)c1c(c(=O)n(CCc3ccccc3)c(=O)n1Cc1ccc(Cl)cc1)n2C	/	/	/	-2%	/	/
O=C(Cc1ccccc1)n1nc(-c2ccco2)nc1SCc1ccccc1	24%	15%	?	17µM*	11%	14%
O=C(NCCCN1CCOCC1)c1cc(-c2ccccc2)on1	14%	27%	18µM*	-3%	-18%	?
Cc1cccc(NC(=O)c2ccoc2C)n1	18%	27%	?	?	18µM*	?
O=c1c2cc3c(cc2n(Cc2cccc(F)c2)c(=O)n1Cc1nc(-c2ccccc2)no1)OCO3	/	/	/	-5%	/	/
CN(C)c1cc[n+](CC(=O)Nc2ccccc2C(F)(F)F)cc1	-1%	-2%	-2%	-2%	/	/
c1ccc(COc2ccc(Oc3nc(N4CCCCC4)nc(N4CCOCC4)n3)nn2)cc1	-3%	-8%	13%	1%	22µM*	-10%
C/C=C/c1ccc(OCC(=O)O)c(OC)c1	-6%	1%	0%	3%	/	3%
O=C(Nc1nc2n(n1)C(c1ccc(F)cc1)C=C(c1ccc(Cl)cc1)N2)c1ccc([N+](=O)[O-])cc1 (stereo not drawn)	/	/	/	-1%	/	/
CCOC(=O)c1[nH]c2ccccc2c1NC(=O)c1ccccc1F	/	/	/	-7%	-3%	/
COc1ccc(CN2C(=O)CS/C2=N/N=C/c2ccccc2)cc1	16%	23%	?	17µM*	/	?
COc1cccc(Nc2nnc(-c3cc4ccc(O)cc4oc3=O)s2)c1	/	/	/	-19%	/	/
Cn1c2c(c3ccccc31)CCSC2=O	5%	13%	1%	-18%	/	11%
CCOc1cccc2sc(NC(=O)c3ccc(Br)s3)nc12	19%	16%	-1%	2.7µM*	-21%	4%
CCc1ccccc1NC(=O)Nc1ccc2c(c1)N(CC)C(=O)c1ccccc1S2	/	/	/	-1%	/	/
NC(=O)c1cc(-c2ccccc2)sc1NC(=O)CN1CCCCC1	0%	-3%	-5%	19µM*	-3%	0%
COc1ccc(NC(=O)Cn2cnc3sc(C)c(S(=O)(=O)N4CCN(C)CC4)c3c2=O)cc1OC	-3%	-1%	3%	0%	-12%	0%
CCCn1c(C)cc(/C=C(\C#N)C(=O)OCC(=O)NC(=O)NC(C)(C)C)c1C	1%	-3%	0%	17µM*	4%	6%
CN(C)C(=O)c1cnc(-c2ccccc2)nc1-c1ccccc1	2%	-4%	0%	-8%	/	-5%
CCCc1cc(C(=O)NCc2cccs2)no1	?	?	?	?	41%	?
Cc1ccccc1-c1nnc(SCC(=O)NC2CCCC2)n1C	-1%	0%	-4%	-2%	/	-2%

Compound activity: PubChem, National Center for Advancing Translational Sciences (NCATS)
